Screening results as filed in PubChem BioAssay.
Most compounds without a hit are left out; they make up all but 7.8% or so of the library.
Cav32 inh – inhibitors of human Cav3.2 T-type calcium channel; Cav3.2-expressing cells, Fluo-4 calcium fluorescence FDSS; stronger effect = lower value; B-score at 10 µM; actives 4% (n = 100,000); AID 449739;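 active = single-dose well whose peak fluorescence ratio is a statistical outlier from its plate by either plate-standardised score or position-corrected B-score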
sEH activator – increases human soluble epoxide hydrolase activity | AID 717 | purified human sEH enzymatic activity, activator screen | actives 0.04% (n = 91,000) | activation, % at 2 µM; in the data active = activation above about 37%
Target sequence (P34913 whole entry, looked up): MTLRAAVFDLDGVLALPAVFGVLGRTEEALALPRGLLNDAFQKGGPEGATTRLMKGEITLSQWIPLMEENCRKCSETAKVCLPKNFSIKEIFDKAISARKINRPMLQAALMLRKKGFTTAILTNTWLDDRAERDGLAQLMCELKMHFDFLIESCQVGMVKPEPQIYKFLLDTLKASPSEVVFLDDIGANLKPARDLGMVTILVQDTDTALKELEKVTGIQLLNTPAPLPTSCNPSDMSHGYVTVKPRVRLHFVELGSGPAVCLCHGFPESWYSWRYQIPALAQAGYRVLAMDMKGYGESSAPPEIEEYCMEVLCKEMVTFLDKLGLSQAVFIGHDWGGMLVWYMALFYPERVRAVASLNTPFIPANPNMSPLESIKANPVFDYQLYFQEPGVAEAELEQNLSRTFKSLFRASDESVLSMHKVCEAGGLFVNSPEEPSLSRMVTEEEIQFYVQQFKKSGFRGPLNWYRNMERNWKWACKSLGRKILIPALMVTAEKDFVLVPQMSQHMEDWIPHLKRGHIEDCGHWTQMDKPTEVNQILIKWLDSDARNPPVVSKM
PostGolgi ctrl – growth of the yeast control strain, post-Golgi counter-screen. efflux-deficient yeast background strain, growth absorbance A615, 16 h. inhibition, % at 10 µM. actives 5% (n = 98,000). AID 738
sEH inhibitor – blocks human soluble epoxide hydrolase activity. recombinant human sEH enzymatic activity assay. actives 0.34% (n = 91,000). P34913. inhibition, % at 2 µM; in the data active = inhibition above about 80%
PostGolgi yeast – growth inhibition of a yeast mutant, post-Golgi transport screen. post-Golgi transport phenotypic cell assay. inhibition, % at 10 µM. actives 0.9% (n = 98,000);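 note: yeast cells grown in 1536-well plates; yeast grown about 18 h at 30C before absorbance read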
Active calls of the source: *; . = not tested or not shown. Cut-off read from the data, not from the text of the source, unless noted: active = inhibition above about 30%; inactive = the rest.

SMILES	Cav32 inh	sEH activator	PostGolgi ctrl	sEH inhibitor	PostGolgi yeast
COC1CCCCC1Nc1cccc(SC)c1 (stereo not given)	0.084	0	35*	-1	-6
Cc1ccc(C2=N/C(=C\c3cccs3)C(=O)N2Nc2ccccc2)cc1	-0.72	-3	32*	3	11
Cn1c(Sc2ccc(Cl)cc2)c(C=O)c2ccccc21	-0.34	2	37*	0	8
Cc1ccc(SCCNC(=S)Nc2ccc(C)c(C)c2)cc1	-4.4*	-22	16	24	2
Cc1ccc(NC(=S)NCCO)c(C)c1	-0.12	-12	11	12	-5
Cc1ccc(CSCCNC(=O)/C=C/c2ccccc2Cl)cc1	-1.5	-58	6	58	-8
Cc1onc(-c2c(F)cccc2Cl)c1C(=O)NCC1COc2ccccc2O1 (stereo not given)	-1.6	2	37*	-4	5
OC(CSc1ccccc1Cl)CN1CCN(c2ccccc2F)CC1 (stereo not given)	-3.4	-5	21	7	-6
CCC(Sc1nc2cc3c(cc2c(=O)n1Cc1ccco1)OCO3)C(=O)NCCOC (stereo not given)	1.8	-8	31*	7	10
Cc1nnc(SCC(=O)NC(C)c2ccccc2)[nH]c1=O (stereo not given)	0.05	.	-1	.	-2
CCC(=O)N1CCCc2cc(S(=O)(=O)N3CCCc4ccccc43)ccc21	-1.4	15	35*	-9	17
Fc1ccc(CSc2nc3ccccc3[nH]2)c2ccccc12	.	-21	47*	16	2
O=C(c1ccc2ccccc2c1)N1CCN(c2ccc(C(F)(F)F)cn2)CC1	0.63	8	4	-10	-1
O=C1C(=O)N(CCCn2ccnc2)C(c2cccnc2)/C1=C(/O)c1ccc(Br)cc1 (stereo not given)	.	-2	.	2	.
O=C(/C=C/c1ccccc1)NCCSCc1ccccc1Cl	-5.7*	-28	10	30	0
COCCn1nnnc1C(C(C)C)N(Cc1cccnc1)Cc1ccccc1Cl (stereo not given)	-0.47	-5	38*	7	1
COc1ccccc1NC(=O)c1ccc(COc2ccccc2OC)o1	0.21	2	19	-1	-3
CCCC(c1nnnn1C1CCCCC1)N1CCN(c2ncccn2)CC1 (stereo not given)	0.0019	.	37*	.	1
O=C(Nc1nnc(-c2cccs2)o1)c1ccco1	-0.24	1	7	-1	2
CS(=O)(=O)N(CC(=O)Nc1ccccc1Sc1ccccc1)c1cccc(Br)c1	-0.67	1	41*	1	9
CCOC(=O)COc1ccc(S(=O)(=O)NCc2ccncc2)cc1	-5.3*	8	12	-4	2
CCc1nn(-c2ccccc2)c2c1-c1cc(OC)c(OC)cc1C1(N2)C(=O)Nc2ccccc21 (stereo not given)	.	10	6	-7	24
C/C(CC(=O)Nc1ccccc1-c1ccccc1)=N\NC(=O)COc1ccc(C)cc1Br	-6.5*	-17	5	19	5
COc1cccc(NC(=O)CN(c2cccc(C(F)(F)F)c2)S(C)(=O)=O)c1	.	.	8	.	1
Cc1ccc(O)c(C(=O)CC(=O)c2cccc(F)c2)c1	.	.	34*	.	8
SMILES	Cav32 inh	sEH activator	PostGolgi ctrl	sEH inhibitor	PostGolgi yeast
CCCC(c1nnnn1Cc1ccc(OC)cc1)N1CCN(c2ccccc2OC)CC1 (stereo not given)	-5.1*	7	13	-6	-6
Cc1cc(/C=C(/C#N)c2cccc(Cl)c2)c(C)n1C	.	-2	43*	0	0
Cc1ccc(Cn2nnnc2CN2CCC(c3nc4ccc(Cl)cc4[nH]3)CC2)cc1	-5.7*	-5	74*	3	5
Cc1ccc(C(=O)C(C(=O)/C=C/c2ccccc2)=C2SCCCS2)cc1	-1.7	6	.	-6	.
CCn1c(SCC(=O)Nc2nc3c(s2)CCCC3)nnc1-c1ccccc1	-1.5	8	0	-11	-3
COc1ccccc1OCCN1C(=O)S/C(=C\c2ccco2)C1=O	-6.5*	5	10	-3	-1
